Records with an inconclusive call do not appear. Unmarked numbers belong to inactive results. Calls follow the shape of the dose curve; as a rule, active = well fitted inhibition curve with a large enough effect; inconclusive = small, poorly fitted or top-dose-only effect; inactive = flat fitted curve, though single readings scatter. Where a SMILES comes first, the peptide text is derived from it. Bridges are numbered along the chain shown (N, C = ends). [ ]: non-standard residue; d: D form. hArg = N=C(N)NCCCC[C@H](N)C(=O)O; Mpa = O=C(O)CCS
tested on: CP305; experiment: qHTS profiling for inhibitors of Plasmodium falciparum proliferation (AID 504749);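 also: 0% = DMSO vehicle and full inhibition = artemisinin control; nearly all actives have a fitted effect of over 60% in size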; conditions: P. falciparum in erythrocytes, SYBR Green DNA, 72 h; series mostly up to 28.7 µM; activity, negative = inhibition: at the top concentration
Summary of the method: (§1)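 Three-day growth assay of blood-stage parasites in erythrocytes (0.3% parasitemia, 2.5% hematocrit) at 37 C, 5% CO2, quantified by SYBR Green DNA staining after overnight detergent lysis.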

Compound	activity, negative = inhibition
Cc1onc(-c2ccccc2)c1-c1ccc(S(N)(=O)=O)cc1	0.281%
COc1ccc(C(=O)NCc2ccc(OCCN(C)C)cc2)cc1OC	-6.64%
CCCCCCCC(=O)OCC(COC(=O)CCCCCCC)OC(=O)CCCCCCC	-4.16%
CN/C(=C\[N+](=O)[O-])NCCSCc1csc(CN(C)C)n1	1.52% [at 12.8 µM]
CCN1CC(CCN2CCOCC2)C(c2ccccc2)(c2ccccc2)C1=O (centres undefined)	-15.7%
NS(=O)(=O)c1ccc(C(=O)O)cc1	0.37%
CCOC(N)=O	0.724%
Cc1c(NC(C)C)c(=O)n(-c2ccccc2)n1C	8.04%
CCOc1ccc(C(=O)OCCN(CC)CC)cc1	-3.64%
O=C(OOC(=O)c1ccccc1)c1ccccc1	-2.66%
C=CCSCC1Nc2cc(Cl)c(S(N)(=O)=O)cc2S(=O)(=O)N1 (centres undefined)	-0.37%
Cc1c(NC(=O)c2cccnc2)c(=O)n(-c2ccccc2)n1C	-10.8% [at 12.8 µM]
CCOc1cc(NC(C)=O)ccc1C(=O)OC	6.49%
Cc1ncc(CO)c(CN)c1O	2.84%
NS(=O)(=O)c1ccc(NC(=O)CCC(=O)O)cc1	-2.75%

tested on: CP315; experiment: as above; conditions: P. falciparum in erythrocytes, SYBR Green DNA, 72 h; series mostly up to 28.7 µM; activity, negative = inhibition: at the top concentration
Summary of the method: as §1

Compound	activity, negative = inhibition
O=C(Cn1ccnc1[N+](=O)[O-])NCCO	-14.6%
Cc1c(C)c2c(c(C)c1OC(=O)c1cccnc1)CC[C@@](C)(CCC[C@H](C)CCC[C@H](C)CCCC(C)C)O2	2.56%
COc1ccc2cc(CCC(C)=O)ccc2c1	1.11% [at 12.8 µM]
CN(C/C=C/C#CC(C)(C)C)Cc1cccc2ccccc12	-1.57%
CCN(CC)CCc1nc(-c2ccccc2)no1	0.49% [at 12.8 µM]
Cn1c([N+](=O)[O-])cnc1COC(N)=O	-1.29%
CC[N+](CC)(CC(=O)Nc1c(C)cccc1C)Cc1ccccc1	1.95%
CC1CCN(CCCC(=O)c2ccc(F)cc2)CC1	0.584%
COc1ccccc1OC(=O)Oc1ccccc1OC	-4.77%
CN1CCCN=C1COC(=O)C(O)(c1ccccc1)C1CCCCC1 (centres undefined)	3.47%
O=C(/C=C/c1ccccc1)OCc1ccccc1	-0.179%
Cc1c(Cn2ccnc2)c2ccccc2n1CCC(=O)O	-0.557%
NC(=O)[C@@H]1CSSCCC(=O)N[C@@H](CCCCN=C(N)N)C(=O)NCC(=O)N[C@@H](CC(=O)O)C(=O)N[C@@H](Cc2c[nH]c3ccccc23)C(=O)N2CCC[C@H]2C(=O)N1 ([Mpa][hArg]GDWPC-NH2; disulfide 1-7)	4.96%
N[C@@H](Cc1ccc(O)cc1)C(=O)O	1.2%
CC1CCc2cc(F)cc3c(=O)c(C(=O)O)cn1c23 (centres undefined)	-9.63%
C[C@@H]1O[C@@H](OC[C@H]2O[C@@H](Oc3c(-c4ccc(O)c(O)c4)oc4cc(O)cc(O)c4c3=O)[C@H](O)[C@@H](O)[C@@H]2O)[C@H](O)[C@H](O)[C@H]1O	-6.5%

Compound	activity, negative = inhibition
COc1ccc(C(=O)NCc2ccc(OCCN(C)C)cc2)cc1OC	2.06%
Cc1ccsc1C(=CCCN1CCC[C@@H](C(=O)O)C1)c1sccc1C	2.33%
CCCCCCCC(=O)OCC(COC(=O)CCCCCCC)OC(=O)CCCCCCC	-6.67%
CN/C(=C\[N+](=O)[O-])NCCSCc1csc(CN(C)C)n1	1.8% [at 12.8 µM]
CCN1CC(CCN2CCOCC2)C(c2ccccc2)(c2ccccc2)C1=O (centres undefined)	1.6%
NS(=O)(=O)c1ccc(C(=O)O)cc1	0.775%
CCOC(N)=O	-7.02%
Cc1c(NC(C)C)c(=O)n(-c2ccccc2)n1C	-12.4%
CCOc1ccc(C(=O)OCCN(CC)CC)cc1	0.542%
O=C(OOC(=O)c1ccccc1)c1ccccc1	-1.8%
C=CCSCC1Nc2cc(Cl)c(S(N)(=O)=O)cc2S(=O)(=O)N1 (centres undefined)	-5.82%
CCCCCCCCCCC(CO)CCCCCCCC (centres undefined)	0.315%
CCOc1cc(NC(C)=O)ccc1C(=O)OC	-0.231%
Cc1ncc(CO)c(CN)c1O	-1.5%
NS(=O)(=O)c1ccc(NC(=O)CCC(=O)O)cc1	0.211%

tested on: CP325; experiment: as above; conditions: P. falciparum in erythrocytes, SYBR Green DNA, 72 h; series mostly up to 28.7 µM; activity, negative = inhibition: at the top concentration
Summary of the method: as §1

Compound	activity, negative = inhibition
O=C(Cn1ccnc1[N+](=O)[O-])NCCO	1.87%
Cc1c(C)c2c(c(C)c1OC(=O)c1cccnc1)CC[C@@](C)(CCC[C@H](C)CCC[C@H](C)CCCC(C)C)O2	-5.25%
COc1ccc2cc(CCC(C)=O)ccc2c1	1.58% [at 12.8 µM]
CN(C/C=C/C#CC(C)(C)C)Cc1cccc2ccccc12	2.17%
CCN(CC)CCc1nc(-c2ccccc2)no1	-4.46% [at 12.8 µM]
COc1nccnc1NS(=O)(=O)c1ccc(N)cc1	-0.24%
Cn1c([N+](=O)[O-])cnc1COC(N)=O	-1.74%
COC(=O)c1ccc(O)cc1	-0.134%
CC[N+](CC)(CC(=O)Nc1c(C)cccc1C)Cc1ccccc1	-1.24%
CC1CCN(CCCC(=O)c2ccc(F)cc2)CC1	-15%
COc1ccccc1OC(=O)Oc1ccccc1OC	-0.505%
CN1CCCN=C1COC(=O)C(O)(c1ccccc1)C1CCCCC1 (centres undefined)	-3.32%
O=C(/C=C/c1ccccc1)OCc1ccccc1	0.99%
NC(=O)[C@@H]1CSSCCC(=O)N[C@@H](CCCCN=C(N)N)C(=O)NCC(=O)N[C@@H](CC(=O)O)C(=O)N[C@@H](Cc2c[nH]c3ccccc23)C(=O)N2CCC[C@H]2C(=O)N1 ([Mpa][hArg]GDWPC-NH2; disulfide 1-7)	2.51%
CC1CCc2cc(F)cc3c(=O)c(C(=O)O)cn1c23 (centres undefined)	8.07%
C[C@@H]1O[C@@H](OC[C@H]2O[C@@H](Oc3c(-c4ccc(O)c(O)c4)oc4cc(O)cc(O)c4c3=O)[C@H](O)[C@@H](O)[C@@H]2O)[C@H](O)[C@H](O)[C@H]1O	-17.9%
Cc1onc(-c2ccccc2)c1-c1ccc(S(N)(=O)=O)cc1	-1.28%

Compound	activity, negative = inhibition
COc1ccc(C(=O)NCc2ccc(OCCN(C)C)cc2)cc1OC	-1.85%
Cc1ccsc1C(=CCCN1CCC[C@@H](C(=O)O)C1)c1sccc1C	5.92%
CCCCCCCC(=O)OCC(COC(=O)CCCCCCC)OC(=O)CCCCCCC	0.0066%
CN/C(=C\[N+](=O)[O-])NCCSCc1csc(CN(C)C)n1	-14.4% [at 12.8 µM]
CCN1CC(CCN2CCOCC2)C(c2ccccc2)(c2ccccc2)C1=O (centres undefined)	-18.3%
NS(=O)(=O)c1ccc(C(=O)O)cc1	-6.79%
CCOC(N)=O	-0.219%
Cc1c(NC(C)C)c(=O)n(-c2ccccc2)n1C	10.9%
CCOc1ccc(C(=O)OCCN(CC)CC)cc1	0.786%
O=C(OOC(=O)c1ccccc1)c1ccccc1	-3.93%
C=CCSCC1Nc2cc(Cl)c(S(N)(=O)=O)cc2S(=O)(=O)N1 (centres undefined)	0.123%
Cc1c(NC(=O)c2cccnc2)c(=O)n(-c2ccccc2)n1C	-3.13% [at 12.8 µM]
CCCCCCCCCCC(CO)CCCCCCCC (centres undefined)	-19.4%
CCOc1cc(NC(C)=O)ccc1C(=O)OC	5.51%
Cc1ncc(CO)c(CN)c1O	0.799%
NS(=O)(=O)c1ccc(NC(=O)CCC(=O)O)cc1	-6.83%

Reference: PubChem BioAssay (NCATS)
